Data from ChEMBL document CHEMBL2218924, “A broad activity screen in support of a chemogenomic map for kinase signalling research and drug discovery” (Biochem J, 2013).

Legend:
[1] = biological target: Serine/threonine-protein kinase SIK1 (Homo sapiens) (UniProt P57059); details: at 10 µM
[2] = biological target: SRSF protein kinase 1 (Homo sapiens) (UniProt Q96SB4); details: at 1 µM
[3] = biological target: SRSF protein kinase 1 (Homo sapiens) (UniProt Q96SB4); details: at 10 µM
[4] = biological target: SRSF protein kinase 2 (Homo sapiens) (UniProt P78362); details: at 1 µM
[5] = biological target: SRSF protein kinase 2 (Homo sapiens) (UniProt P78362); details: at 10 µM
[6] = biological target: Serine/threonine-protein kinase 33 (Homo sapiens) (UniProt Q9BYT3); details: at 1 µM
[7] = biological target: Serine/threonine-protein kinase 33 (Homo sapiens) (UniProt Q9BYT3); details: at 10 µM
[8] = biological target: Serine/threonine-protein kinase PLK2 (Homo sapiens) (UniProt Q9NYY3); details: at 10 µM
[9] = biological target: Tyrosine-protein kinase SYK (Homo sapiens) (UniProt P43405); details: at 1 µM
[10] = biological target: Tyrosine-protein kinase SYK (Homo sapiens) (UniProt P43405); details: at 10 µM
[11] = biological target: T1, Mitogen-activated protein kinase kinase kinase 7 (Homo sapiens) (UniProt O43318); details: at 1 µM
T1 sequence (whole entry): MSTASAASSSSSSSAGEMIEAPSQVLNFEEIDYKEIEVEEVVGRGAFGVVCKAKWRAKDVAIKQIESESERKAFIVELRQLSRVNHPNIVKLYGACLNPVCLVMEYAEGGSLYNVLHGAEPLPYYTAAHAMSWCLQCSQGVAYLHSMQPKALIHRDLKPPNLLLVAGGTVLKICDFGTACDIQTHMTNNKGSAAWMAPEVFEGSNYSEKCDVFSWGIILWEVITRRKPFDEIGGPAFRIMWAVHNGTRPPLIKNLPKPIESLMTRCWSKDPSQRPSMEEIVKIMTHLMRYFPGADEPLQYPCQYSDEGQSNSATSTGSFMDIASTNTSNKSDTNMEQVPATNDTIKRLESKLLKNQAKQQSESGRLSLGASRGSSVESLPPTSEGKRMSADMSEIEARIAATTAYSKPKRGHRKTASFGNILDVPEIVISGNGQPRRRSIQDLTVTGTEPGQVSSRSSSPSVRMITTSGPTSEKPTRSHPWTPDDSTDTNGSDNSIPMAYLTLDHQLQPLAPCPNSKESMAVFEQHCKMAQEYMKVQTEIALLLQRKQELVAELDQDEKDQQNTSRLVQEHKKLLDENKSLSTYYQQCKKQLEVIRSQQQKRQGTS

[12] = biological target: T1, Mitogen-activated protein kinase kinase kinase 7 (Homo sapiens); details: at 10 µM
[13] = biological target: T2, Serine/threonine-protein kinase TAO1 (Homo sapiens) (UniProt Q7L7X3); details: at 1 µM
T2 sequence (whole entry): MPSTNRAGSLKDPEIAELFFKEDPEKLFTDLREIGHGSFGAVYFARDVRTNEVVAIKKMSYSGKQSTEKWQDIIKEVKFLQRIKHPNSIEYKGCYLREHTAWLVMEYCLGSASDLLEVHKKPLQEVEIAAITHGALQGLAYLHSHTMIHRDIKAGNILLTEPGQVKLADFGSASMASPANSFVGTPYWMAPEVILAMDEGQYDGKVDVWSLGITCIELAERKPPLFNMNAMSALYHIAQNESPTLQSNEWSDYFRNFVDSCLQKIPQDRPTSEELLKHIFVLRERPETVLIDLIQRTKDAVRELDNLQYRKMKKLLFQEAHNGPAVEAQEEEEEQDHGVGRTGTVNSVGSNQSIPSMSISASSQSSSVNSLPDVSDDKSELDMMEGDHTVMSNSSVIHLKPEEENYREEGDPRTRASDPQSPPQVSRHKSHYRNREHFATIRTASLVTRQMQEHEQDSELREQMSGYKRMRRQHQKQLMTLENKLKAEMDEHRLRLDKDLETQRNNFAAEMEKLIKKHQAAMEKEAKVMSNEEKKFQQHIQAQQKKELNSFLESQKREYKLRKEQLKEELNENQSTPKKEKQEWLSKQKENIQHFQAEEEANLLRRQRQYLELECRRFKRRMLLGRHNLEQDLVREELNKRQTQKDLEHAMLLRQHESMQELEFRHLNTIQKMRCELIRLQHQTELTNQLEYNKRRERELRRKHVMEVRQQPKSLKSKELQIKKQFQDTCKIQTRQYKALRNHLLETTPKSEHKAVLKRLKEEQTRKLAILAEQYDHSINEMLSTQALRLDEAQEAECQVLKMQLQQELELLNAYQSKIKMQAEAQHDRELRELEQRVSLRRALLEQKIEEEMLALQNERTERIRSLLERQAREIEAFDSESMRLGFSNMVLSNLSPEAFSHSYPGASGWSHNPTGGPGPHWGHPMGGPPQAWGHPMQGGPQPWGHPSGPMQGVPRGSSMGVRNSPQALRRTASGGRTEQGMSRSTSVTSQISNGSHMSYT

[14] = biological target: T2, Serine/threonine-protein kinase TAO1 (Homo sapiens); details: at 10 µM
[15] = biological target: T3, Serine/threonine-protein kinase TAO2 (Homo sapiens) (UniProt Q9UL54); details: at 10 µM
T3 sequence (whole entry): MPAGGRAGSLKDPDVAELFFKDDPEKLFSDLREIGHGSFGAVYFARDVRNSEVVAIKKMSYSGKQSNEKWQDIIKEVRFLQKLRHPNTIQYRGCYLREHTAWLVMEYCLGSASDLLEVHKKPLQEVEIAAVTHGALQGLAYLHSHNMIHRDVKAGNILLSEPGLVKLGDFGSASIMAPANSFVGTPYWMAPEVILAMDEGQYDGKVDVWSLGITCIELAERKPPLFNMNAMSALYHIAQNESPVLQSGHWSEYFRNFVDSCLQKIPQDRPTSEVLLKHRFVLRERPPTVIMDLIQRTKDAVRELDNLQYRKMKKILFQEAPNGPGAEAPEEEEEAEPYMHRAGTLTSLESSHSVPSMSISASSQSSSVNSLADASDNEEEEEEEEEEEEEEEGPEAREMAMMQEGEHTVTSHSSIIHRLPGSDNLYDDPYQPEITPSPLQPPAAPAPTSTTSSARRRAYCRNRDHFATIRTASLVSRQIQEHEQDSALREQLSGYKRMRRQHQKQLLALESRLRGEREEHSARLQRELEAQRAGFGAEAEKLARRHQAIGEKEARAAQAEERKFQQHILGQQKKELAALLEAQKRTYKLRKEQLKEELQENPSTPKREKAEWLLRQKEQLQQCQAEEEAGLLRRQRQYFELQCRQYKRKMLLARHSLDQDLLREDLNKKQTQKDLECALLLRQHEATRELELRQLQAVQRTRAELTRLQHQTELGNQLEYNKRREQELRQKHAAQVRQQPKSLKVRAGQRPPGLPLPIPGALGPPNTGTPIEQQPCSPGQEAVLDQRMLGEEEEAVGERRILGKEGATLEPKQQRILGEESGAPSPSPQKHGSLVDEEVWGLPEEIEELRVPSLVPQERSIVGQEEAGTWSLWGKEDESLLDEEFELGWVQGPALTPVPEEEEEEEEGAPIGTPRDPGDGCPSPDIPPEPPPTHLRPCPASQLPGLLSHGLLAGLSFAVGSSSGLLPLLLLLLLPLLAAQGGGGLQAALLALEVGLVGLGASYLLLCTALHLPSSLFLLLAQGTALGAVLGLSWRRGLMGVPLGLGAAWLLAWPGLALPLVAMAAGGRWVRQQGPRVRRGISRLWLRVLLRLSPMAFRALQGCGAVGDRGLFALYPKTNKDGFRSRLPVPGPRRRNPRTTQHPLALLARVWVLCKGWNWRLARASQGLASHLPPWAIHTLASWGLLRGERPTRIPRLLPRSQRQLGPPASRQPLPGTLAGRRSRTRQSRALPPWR

[16] = biological target: T4, Serine/threonine-protein kinase TAO3 (Homo sapiens) (UniProt Q9H2K8); details: at 10 µM
T4 sequence (whole entry): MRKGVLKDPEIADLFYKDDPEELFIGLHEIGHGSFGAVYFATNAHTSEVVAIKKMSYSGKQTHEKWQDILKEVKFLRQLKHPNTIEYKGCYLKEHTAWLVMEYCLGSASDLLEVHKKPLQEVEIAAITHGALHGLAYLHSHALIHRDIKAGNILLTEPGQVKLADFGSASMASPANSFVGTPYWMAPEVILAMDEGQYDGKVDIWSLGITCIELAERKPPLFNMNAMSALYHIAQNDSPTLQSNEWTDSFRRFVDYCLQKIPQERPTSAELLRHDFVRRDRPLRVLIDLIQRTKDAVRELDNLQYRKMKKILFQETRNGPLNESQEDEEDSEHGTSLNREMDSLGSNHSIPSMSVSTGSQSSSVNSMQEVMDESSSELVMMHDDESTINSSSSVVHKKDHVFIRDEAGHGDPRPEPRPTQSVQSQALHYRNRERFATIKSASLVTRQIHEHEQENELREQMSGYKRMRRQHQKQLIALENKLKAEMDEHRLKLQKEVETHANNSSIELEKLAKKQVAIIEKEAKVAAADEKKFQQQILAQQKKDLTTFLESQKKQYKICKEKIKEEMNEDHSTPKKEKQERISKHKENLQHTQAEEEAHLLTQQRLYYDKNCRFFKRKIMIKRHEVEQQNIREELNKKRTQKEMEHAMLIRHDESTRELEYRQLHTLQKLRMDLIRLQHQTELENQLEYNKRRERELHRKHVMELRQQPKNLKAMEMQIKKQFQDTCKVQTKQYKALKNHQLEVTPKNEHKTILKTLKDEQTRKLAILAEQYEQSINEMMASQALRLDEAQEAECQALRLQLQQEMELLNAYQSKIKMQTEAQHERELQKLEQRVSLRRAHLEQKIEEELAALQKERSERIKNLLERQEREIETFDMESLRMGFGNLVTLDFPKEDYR

[17] = biological target: T5, Serine/threonine-protein kinase TBK1 (Homo sapiens) (UniProt Q9UHD2); details: at 1 µM
T5 sequence (whole entry): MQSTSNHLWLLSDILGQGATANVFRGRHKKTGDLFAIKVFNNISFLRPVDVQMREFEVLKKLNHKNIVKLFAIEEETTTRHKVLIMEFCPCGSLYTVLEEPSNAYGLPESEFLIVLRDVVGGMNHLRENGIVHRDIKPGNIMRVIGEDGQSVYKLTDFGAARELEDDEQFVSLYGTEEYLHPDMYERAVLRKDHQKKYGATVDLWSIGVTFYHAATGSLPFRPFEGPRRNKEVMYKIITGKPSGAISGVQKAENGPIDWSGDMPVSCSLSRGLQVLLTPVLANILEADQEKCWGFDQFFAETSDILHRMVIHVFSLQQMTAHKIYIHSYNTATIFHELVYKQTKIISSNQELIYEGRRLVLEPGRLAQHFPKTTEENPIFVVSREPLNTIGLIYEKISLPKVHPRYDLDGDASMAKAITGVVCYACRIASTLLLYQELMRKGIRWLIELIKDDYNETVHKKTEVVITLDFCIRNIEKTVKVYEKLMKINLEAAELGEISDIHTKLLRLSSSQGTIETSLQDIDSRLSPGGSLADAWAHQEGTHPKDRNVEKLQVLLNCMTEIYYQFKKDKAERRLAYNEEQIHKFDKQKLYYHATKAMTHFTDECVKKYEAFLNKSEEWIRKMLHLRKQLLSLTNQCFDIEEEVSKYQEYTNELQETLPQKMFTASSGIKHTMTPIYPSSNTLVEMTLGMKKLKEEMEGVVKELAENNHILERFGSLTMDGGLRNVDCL

[18] = biological target: Serine/threonine-protein kinase PLK2 (Homo sapiens) (UniProt Q9NYY3); details: at 1 µM
[19] = biological target: T3, Serine/threonine-protein kinase TAO2 (Homo sapiens); details: at 1 µM
[20] = biological target: T4, Serine/threonine-protein kinase TAO3 (Homo sapiens); details: at 1 µM

Serine/threonine-protein kinase SIK1 (Homo sapiens), sequence (P57059 whole entry): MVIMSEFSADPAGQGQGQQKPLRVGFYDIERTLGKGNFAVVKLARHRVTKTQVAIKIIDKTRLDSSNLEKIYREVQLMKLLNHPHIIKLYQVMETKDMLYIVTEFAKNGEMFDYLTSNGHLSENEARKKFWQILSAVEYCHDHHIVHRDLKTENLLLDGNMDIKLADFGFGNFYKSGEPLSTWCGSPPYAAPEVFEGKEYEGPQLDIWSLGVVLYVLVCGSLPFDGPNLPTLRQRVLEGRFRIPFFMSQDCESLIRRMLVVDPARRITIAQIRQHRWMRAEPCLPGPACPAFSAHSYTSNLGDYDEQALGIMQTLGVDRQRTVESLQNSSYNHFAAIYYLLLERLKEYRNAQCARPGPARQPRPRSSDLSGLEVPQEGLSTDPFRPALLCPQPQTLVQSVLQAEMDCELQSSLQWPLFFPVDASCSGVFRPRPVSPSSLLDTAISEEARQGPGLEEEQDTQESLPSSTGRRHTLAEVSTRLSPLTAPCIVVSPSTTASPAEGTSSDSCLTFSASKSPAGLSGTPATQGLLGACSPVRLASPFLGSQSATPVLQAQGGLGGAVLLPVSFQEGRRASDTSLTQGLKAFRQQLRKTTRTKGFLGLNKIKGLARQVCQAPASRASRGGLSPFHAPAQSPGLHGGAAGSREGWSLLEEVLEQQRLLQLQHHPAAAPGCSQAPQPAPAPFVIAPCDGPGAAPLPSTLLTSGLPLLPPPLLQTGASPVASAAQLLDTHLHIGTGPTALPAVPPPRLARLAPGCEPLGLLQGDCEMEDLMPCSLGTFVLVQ
Serine/threonine-protein kinase PLK2 (Homo sapiens), sequence (Q9NYY3 whole entry, looked up): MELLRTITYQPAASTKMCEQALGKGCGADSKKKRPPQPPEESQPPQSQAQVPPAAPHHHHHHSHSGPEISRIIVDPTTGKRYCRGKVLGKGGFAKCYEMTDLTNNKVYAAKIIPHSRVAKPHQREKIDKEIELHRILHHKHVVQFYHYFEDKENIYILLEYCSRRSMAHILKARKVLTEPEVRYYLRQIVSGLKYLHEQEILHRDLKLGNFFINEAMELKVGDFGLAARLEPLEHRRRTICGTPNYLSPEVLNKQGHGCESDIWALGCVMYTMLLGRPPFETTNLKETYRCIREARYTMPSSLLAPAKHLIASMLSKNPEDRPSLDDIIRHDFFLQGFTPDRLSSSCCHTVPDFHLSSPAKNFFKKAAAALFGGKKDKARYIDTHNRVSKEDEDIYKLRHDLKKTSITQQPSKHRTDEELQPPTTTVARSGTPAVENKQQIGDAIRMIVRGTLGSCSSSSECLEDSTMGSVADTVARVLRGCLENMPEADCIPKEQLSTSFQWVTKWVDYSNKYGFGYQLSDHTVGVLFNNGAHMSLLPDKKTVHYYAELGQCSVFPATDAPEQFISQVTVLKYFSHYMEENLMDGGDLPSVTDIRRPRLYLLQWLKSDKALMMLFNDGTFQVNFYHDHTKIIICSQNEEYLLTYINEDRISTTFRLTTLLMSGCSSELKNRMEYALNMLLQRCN
SRSF protein kinase 1 (Homo sapiens), sequence (Q96SB4 whole entry): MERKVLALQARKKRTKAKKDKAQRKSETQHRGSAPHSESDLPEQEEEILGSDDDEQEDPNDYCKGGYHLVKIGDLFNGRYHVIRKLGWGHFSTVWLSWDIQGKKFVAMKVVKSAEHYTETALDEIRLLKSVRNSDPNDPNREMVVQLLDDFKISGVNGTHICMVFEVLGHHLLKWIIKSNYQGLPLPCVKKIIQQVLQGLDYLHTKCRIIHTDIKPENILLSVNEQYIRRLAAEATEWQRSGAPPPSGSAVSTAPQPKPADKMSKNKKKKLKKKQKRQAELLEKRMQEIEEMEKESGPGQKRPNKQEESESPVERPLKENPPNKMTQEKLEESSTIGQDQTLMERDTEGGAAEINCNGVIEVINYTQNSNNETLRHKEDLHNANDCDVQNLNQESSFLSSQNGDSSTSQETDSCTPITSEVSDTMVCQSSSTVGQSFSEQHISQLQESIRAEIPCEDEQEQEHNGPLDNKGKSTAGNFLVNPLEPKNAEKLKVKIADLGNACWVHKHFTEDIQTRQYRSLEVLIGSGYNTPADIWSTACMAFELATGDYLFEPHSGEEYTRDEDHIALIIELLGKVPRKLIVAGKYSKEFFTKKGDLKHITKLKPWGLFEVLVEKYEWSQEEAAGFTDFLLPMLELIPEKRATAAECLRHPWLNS
SRSF protein kinase 2 (Homo sapiens), sequence (P78362 whole entry, looked up): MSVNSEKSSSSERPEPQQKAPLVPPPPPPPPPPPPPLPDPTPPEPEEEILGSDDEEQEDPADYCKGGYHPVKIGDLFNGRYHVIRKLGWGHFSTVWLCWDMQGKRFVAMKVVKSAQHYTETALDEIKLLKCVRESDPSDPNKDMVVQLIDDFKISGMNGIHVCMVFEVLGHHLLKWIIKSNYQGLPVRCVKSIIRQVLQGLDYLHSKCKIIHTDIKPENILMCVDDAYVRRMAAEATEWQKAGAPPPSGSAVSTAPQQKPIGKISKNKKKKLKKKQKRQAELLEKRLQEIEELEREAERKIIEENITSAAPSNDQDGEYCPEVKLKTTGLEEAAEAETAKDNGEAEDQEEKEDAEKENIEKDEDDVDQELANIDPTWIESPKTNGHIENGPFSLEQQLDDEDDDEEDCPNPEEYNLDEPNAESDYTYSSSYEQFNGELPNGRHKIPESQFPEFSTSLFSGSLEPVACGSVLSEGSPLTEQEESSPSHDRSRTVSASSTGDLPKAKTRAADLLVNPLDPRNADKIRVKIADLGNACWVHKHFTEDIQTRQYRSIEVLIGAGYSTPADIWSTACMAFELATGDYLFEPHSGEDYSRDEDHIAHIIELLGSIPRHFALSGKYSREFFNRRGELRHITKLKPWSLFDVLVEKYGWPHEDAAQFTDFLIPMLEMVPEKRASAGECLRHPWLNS
Serine/threonine-protein kinase 33 (Homo sapiens), sequence (Q9BYT3 whole entry, looked up): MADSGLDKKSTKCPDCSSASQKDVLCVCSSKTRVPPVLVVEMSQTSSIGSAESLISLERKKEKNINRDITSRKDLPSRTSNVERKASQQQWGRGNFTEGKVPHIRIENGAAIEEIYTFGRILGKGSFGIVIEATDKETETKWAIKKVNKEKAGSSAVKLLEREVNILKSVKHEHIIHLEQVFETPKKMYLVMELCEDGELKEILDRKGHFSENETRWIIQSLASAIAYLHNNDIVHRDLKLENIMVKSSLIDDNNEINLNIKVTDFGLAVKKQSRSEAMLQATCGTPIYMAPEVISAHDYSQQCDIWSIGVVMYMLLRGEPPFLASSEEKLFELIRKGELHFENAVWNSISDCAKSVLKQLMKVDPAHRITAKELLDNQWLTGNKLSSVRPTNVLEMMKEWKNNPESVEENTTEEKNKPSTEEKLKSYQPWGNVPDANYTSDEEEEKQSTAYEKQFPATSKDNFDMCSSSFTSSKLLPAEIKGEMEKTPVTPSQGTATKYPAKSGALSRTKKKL

Structure (SMILES)	residual activity [1]	residual activity [2]	residual activity [3]	residual activity [4]	residual activity [5]	residual activity [6]	residual activity [7]	residual activity [8]	residual activity [9]	residual activity [10]	residual activity [11]	residual activity [12]	residual activity [13]	residual activity [14]	residual activity [15]	residual activity [16]	residual activity [17]	residual activity [18]	residual activity [19]	residual activity [20]
CSc1nc(-c2ccc(F)cc2)c(-c2ccnc(NC(C)c3ccccc3)c2)[nH]1 (configuration not stated)	87%	94%	84%	91%	87%	92%	93%	87%	101%	75%	101%	93%	102%	83%	83%	91%	102%			
O=C(Nc1nc2ccccc2n1CCN1CCOCC1)c1cccc([N+](=O)[O-])c1	73%			79%	74%	83%	88%		123%	84%	78%	74%					73%			
O=c1cc(N2CCNCC2)oc2c(-c3ccccc3)cccc12	8%	99%	85%	91%	93%	98%	93%	95%		92%	95%	83%		85%	96%	92%	72%	99%	105%	98%
COc1cc2c(cc1OC)-c1n[nH]c(Nc3cccc(F)c3)c1C2	5%		105%						117%	76%				61%	78%		52%			
O=c1cc(N2CCOCC2)oc2c1ccc1ccccc12	93%	99%	93%	97%	97%	93%	101%	85%		94%	93%	90%	102%	87%	96%	95%	77%	98%	98%	98%
CN([C@@H](Cc1ccc(OS(=O)(=O)c2cccc3cnccc23)cc1)C(=O)N1CCN(c2ccccc2)CC1)S(=O)(=O)c1cccc2cnccc12	124%		86%					99%			99%	98%						100%		
CCCC(=O)Oc1ccc2[nH]c(C(=O)c3cc4ccccc4[nH]3)cc2c1	54%	104%	103%	103%	87%	92%	91%	107%	126%	101%	83%	87%	91%	81%	83%	86%	63%	102%	104%	89%
